Screening results deposited in PubChem BioAssay by National Center for Advancing Translational Sciences (NCATS).
A selection: hits, their analogues and other compounds. The true share with any hit is near 2.4%.
D2 ag-1: Beta-Arrestin HTS for Positive Allosteric Modulators of the Human D2 Dopamine Receptor: Agonists; activation, % (no concentration beside the values); D(2) dopamine receptor (Homo sapiens), P14416; 360,000 compounds, 0.084% hits; DiscoveRx PathHunter D2 beta-arrestin, luminescence, 90 min; 100% = 57 uM dopamine signal; in the data active = activation above about 40%; inconclusive = between about 15% and that limit
Target sequence (P14416 whole entry, looked up): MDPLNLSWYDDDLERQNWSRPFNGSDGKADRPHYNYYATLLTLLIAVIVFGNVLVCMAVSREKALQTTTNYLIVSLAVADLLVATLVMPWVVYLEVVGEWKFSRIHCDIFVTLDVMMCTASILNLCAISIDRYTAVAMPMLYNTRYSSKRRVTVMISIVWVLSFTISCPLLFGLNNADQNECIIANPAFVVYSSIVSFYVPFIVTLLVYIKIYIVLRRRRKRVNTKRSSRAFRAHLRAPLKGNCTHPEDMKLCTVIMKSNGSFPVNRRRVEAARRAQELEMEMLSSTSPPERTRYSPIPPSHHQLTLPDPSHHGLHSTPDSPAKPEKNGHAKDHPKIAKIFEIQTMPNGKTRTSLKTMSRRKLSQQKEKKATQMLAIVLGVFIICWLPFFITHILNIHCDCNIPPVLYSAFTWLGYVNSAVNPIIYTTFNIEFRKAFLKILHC
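DiscoveRx PathHunter D2 beta-arrestin cells (2,100/well) attached overnight, then compound-stimulated 90 min at 37 C in HBSS/10 mM HEPES/0.1% Tween-20 buffer; beta-galactosidase complementation read by luminescence after 1 h at ambient temperature. Dopamine 57 uM final (EC100) as control.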
D2 ag-2: HTS Assay for Allosteric Agonists of the Human D2 Dopamine Receptor: Primary Screen for Agonists; D(2) dopamine receptor (Homo sapiens), P14416; HEK293 T-REx D2 cells, calcium flux agonist mode; AID 485358, 2010; activation, % at 2 µM; 340,000 compounds, 0.53% hits;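 active = activation over 3 SD above normal in the single-dose calcium agonist read, cut at about 30% in these data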; also: 0% is about no effect
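In this primary screen, compounds producing a positive calcium signal within 180 s of addition to tetracycline-induced, force-coupled HEK293 Trex D2 cells are flagged; cells are dye-loaded with a no-wash calcium kit beforehand.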
D2 PAM-1: Beta-Arrestin HTS for Positive Allosteric Modulators of the Human D2 Dopamine Receptor: Potentiators. 360,000 compounds, 0.23% hits. AID 624464, 2012. DiscoveRx D2 beta-arrestin cells, luminescence, 90 min; 100% = 57 uM dopamine signal. D(2) dopamine receptor (Homo sapiens), P14416. potentiation, % (test concentration not listed); in the data active = potentiation above about 50%; inconclusive = mostly about 30% to 49%
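PathHunter beta-arrestin assay in DiscoveRx D2 cells. Compounds were added with an EC20 of dopamine (50 nM final) for 90 min at 37 deg C. Luminescence was read 1 h after detection reagent, with 57 uM dopamine as the EC100 control.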
D2 antagonist: HTS Assay for Allosteric Antagonists of the Human D2 Dopamine Receptor: Primary Screen for Antagonists; inhibition, % at 10 µM; 340,000 compounds, 2% hits; AID 485344, 2010; HEK293 TREx D2 cells, calcium flux, dopamine EC80; in the data active = inhibition above about 30%; inactive = below that, where a call was filed; also: 0% is about no effect
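Read-out: kinetic calcium fluorescence (1 cycle/s) in inducible HEK293 T-REx D2 cells after an EC80 dopamine addition that followed 180 s compound preincubation. Loss of the dopamine response indicates antagonism.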
D2 PAM-2: HTS Assay for Positive Allosteric Modulators of the Human D2 Dopamine Receptor: Primary Screen for Potentiators; D(2) dopamine receptor (Homo sapiens), P14416; HEK293 T-REx D2, calcium flux, EC20 dopamine potentiation; potentiation, % at 10 µM; 340,000 compounds, 0.34% hits; AID 485347, 2010;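 active = potentiation over 3 SD above the plate norm, cut at about 30% in these data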; also: 0% is about no effect
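Tetracycline-induced Hek293 Trex D2 cells, force-coupled to calcium, loaded with no-wash calcium dye. Compound added with 180 s kinetic read for agonism, then EC20 dopamine and a further 180 s read for potentiation.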
* hit, by the source's call; ? = inconclusive; nt = no result given.

SMILES	D2 ag-1	D2 ag-2	D2 PAM-1	D2 antagonist	D2 PAM-2
CN1\C(=C/C=C/C=C/C=[N+](C)C)C(C)(C)c2ccccc21	8.0	46.7*	-19.0	63.0*	-3.6
CC(C)CC(=O)n1sc(NC(=O)c2ccccc2)nc1=O	-3.0	-0.5	-21.1	-1.7	-3.5
Cc1nc(N2CCN(c3ccccn3)CC2)c2c(C)c(C(=O)N3CCN(c4cccc(Cl)c4)CC3)sc2n1	-0.7	1.6	-5.3	26.3	30.7*
CC(C)(C)c1ccc(C(=O)O/N=C(\N)c2ccccc2)cc1	40.1*	1.1	19.0	26.9	-4.2
Cc1ccc(NC(=O)Cn2cnc3c(oc4ccccc43)c2=O)cc1Cl	nt	1.0	nt	nt	-0.8
CCN1CCN(c2cc(N3CCc4ccccc4C3)c(F)cc2[N+](=O)[O-])CC1	-3.6	1.3	-31.8	61.6*	-21.7
O=C(Nc1cc(S(=O)(=O)N2CCCC2)ccc1OCC(F)(F)F)c1ccncc1	0.8	nt	-8.6	nt	nt
CCn1nc(NC(=O)c2ccncc2)c2cc3ccc(C)cc3nc21	5.3	0.0	12.8	-6.6	5.0
COc1ccc(-n2c(SCC(=O)Nc3ccccc3)nc3c(c2=O)SCC3)cc1	-1.6	-1.3	-5.7	31.4*	11.7
CCOc1ccccc1NC(=O)CCNS(=O)(=O)c1cccc2nonc12	-4.8	0.6	-9.4	-19.5	-0.1
COc1ccc(NC(=O)CS(=O)(=O)c2cn(CC(=O)N(C(C)C)C(C)C)c3ccccc23)c(OC)c1	0.2	-0.8	11.7	13.0	9.9
CCCn1c(CCC(=O)Nc2cccc(C)c2C)nc2cccnc21	nt	-1.1	nt	nt	5.6
Cc1cccc(C(=O)NC(=O)Nc2ccc(-n3nc(C(F)(F)F)cc3C(F)(F)F)cc2)c1	nt	0.3	nt	nt	-1.7
O=C(CN1CCN(c2ccccc2)CC1)NC(=O)NCc1ccco1	1.5	38.9*	-0.5	-15.0	-11.2
COc1ccc(CCNS(=O)(=O)c2ccc3c(c2)OCCO3)cc1OC	-0.8	0.4	-3.8	1.5	105.5*
CCc1nc2nc(C)c(NS(=O)(=O)c3ccc(Br)s3)c(=O)n2[nH]1	3.9	-0.6	10.6	-29.7	30.6*
CCC(C)NC(=O)Cn1ccc2cc(S(=O)(=O)N3CCCCC3)ccc21 (stereo not given)	nt	nt	nt	nt	-10.0
CCN(CC)c1ccc2c(C)c(Cl)c(=O)oc2c1	7.1	-0.3	-3.1	-5.5	8.2
Cc1cc2c([nH]c3ccccc32)c2c1OC(C)(C)C=C2	14.7	0.1	-13.9	42.6*	13.7
Nc1c(N(CCC2=CCCCC2)C(=O)COc2ccc(F)cc2)c(=O)[nH]c(=O)n1Cc1ccccc1	0.2	0.7	-2.9	-13.3	-8.8
CN(C)/C=N/c1cc(=O)[nH]c(=O)n1Cc1ccccc1	-1.6	0.2	-23.9	40.1*	5.5
CCCOC(=O)c1c(-c2ccccc2)c(-c2ccccc2)nn(C)c1=O	nt	-1.5	nt	nt	4.6
COc1ccc(N(CC(=O)Nc2c(C)n(C)n(-c3ccccc3)c2=O)S(=O)(=O)c2ccc(C)cc2)cc1OC	-1.5	2.0	-2.4	34.6*	8.1
CCN(CC(=O)Nc1c(F)cccc1F)C(=O)c1ccc(N2CCCC2)c([N+](=O)[O-])c1	-9.0	0.3	-25.0	31.1*	7.7
COc1ccccc1CNS(=O)(=O)c1ccc2c(c1)oc(=O)n2C	1.6	1.4	-0.1	-2.4	-6.1
CC1C(=O)N2CCCc3cc(S(=O)(=O)NCCc4ccccc4)cc1c32 (stereo not given)	-4.2	-0.1	-2.9	-0.5	42.9*
CC(C)c1nnc(NC(=O)CS(=O)(=O)Cc2ccccc2)s1	4.7	-0.4	4.2	54.6*	4.3
Cc1ccc([N+](=O)[O-])c(OCCCN2CCC(Cc3ccccc3)CC2)c1	1.9	nt	-8.2	nt	nt
CC(=O)Nc1sc(N/N=C\c2ccccc2F)nc1-c1cccs1	?	0.5	63.9*	-1.4	-1.4
COc1cc(NC(=O)CCn2cnc3ccccc3c2=O)cc(OC)c1	nt	0.9	nt	nt	1.8
